Laboratory results as given in PubChem BioAssay.
For part of these data: Entries with a potency or affinity are not part of this list. Active and inactive are the calls of the source. Unless noted, no rule for the calls is given here.

How the values were obtained:
[1] = antimalarial activity against Dd2 strain (AID 2302;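 active = growth inhibition above 50% at the single 2 µM test dose, taken to imply half-maximal potency below 2 µM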;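 also: 0% = DMSO untreated growth and 100% = chloroquine plus artemisinin killed control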); details: P. falciparum Dd2 in RBCs, LDH growth readout, 72 h; at 2 µM; hits give high values
[2] = HepG2 cytotoxicity, primary screen, cytotoxicity control for P. falciparum antimalarial project, cell-based, ATP luminescence (AID 2303;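 active = inhibition above 50%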;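 also: 0% = DMSO wells and 100% = digitonin-killed cells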); details: HepG2 viability, 24-48 h, at 10 µM, hits give high values
[3] = target: L-lactate dehydrogenase (Plasmodium falciparum (isolate CDC / Honduras)) (UniProt Q27743); test: PfLDH activity inhibition – cell lysate, 3D7 strain, counter-screen for P. falciparum growth inhibition project (AID 2304);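 also: 0% = vehicle and 100% = reference inhibitor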; details: P. falciparum 3D7 crude extract, LDH APAD/NBT absorbance; at 2 µM; hits give high values
L-lactate dehydrogenase (Plasmodium falciparum (isolate CDC / Honduras)), sequence (Q27743 whole entry, looked up): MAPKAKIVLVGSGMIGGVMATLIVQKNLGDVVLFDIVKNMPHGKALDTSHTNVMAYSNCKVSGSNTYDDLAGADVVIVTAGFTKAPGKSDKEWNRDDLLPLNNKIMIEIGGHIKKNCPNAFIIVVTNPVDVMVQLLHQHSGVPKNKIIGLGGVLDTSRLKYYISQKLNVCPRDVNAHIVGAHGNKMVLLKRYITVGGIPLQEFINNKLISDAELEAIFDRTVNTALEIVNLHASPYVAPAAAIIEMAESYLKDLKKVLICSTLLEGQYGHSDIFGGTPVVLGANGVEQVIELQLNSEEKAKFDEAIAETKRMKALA

[4] = inhibition of 3D7 malaria parasite growth – strain 3D7 (AID 2306);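 also: 0% = DMSO wells and 100% = chloroquine plus artemisinin control wells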; details: P. falciparum 3D7 erythrocytic growth, LDH absorbance, 72 h; at 2 µM; hits give high values
[5] = target: Calcium-dependent protein kinase 1 (Plasmodium falciparum (isolate 3D7)) (UniProt P62344); test: PfCDPK1 kinase inhibitors, biochemical, TCAMS library (AID 1159585; cut-off not given, nearly all actives have IC50 up to about 0.98 µM;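 also: inhibitors leave more ATP so luminescence rises with inhibition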); details: recombinant PfCDPK1, Kinase-Glo ATP depletion luminescence
Calcium-dependent protein kinase 1 (Plasmodium falciparum (isolate 3D7)), sequence (P62344 whole entry, looked up): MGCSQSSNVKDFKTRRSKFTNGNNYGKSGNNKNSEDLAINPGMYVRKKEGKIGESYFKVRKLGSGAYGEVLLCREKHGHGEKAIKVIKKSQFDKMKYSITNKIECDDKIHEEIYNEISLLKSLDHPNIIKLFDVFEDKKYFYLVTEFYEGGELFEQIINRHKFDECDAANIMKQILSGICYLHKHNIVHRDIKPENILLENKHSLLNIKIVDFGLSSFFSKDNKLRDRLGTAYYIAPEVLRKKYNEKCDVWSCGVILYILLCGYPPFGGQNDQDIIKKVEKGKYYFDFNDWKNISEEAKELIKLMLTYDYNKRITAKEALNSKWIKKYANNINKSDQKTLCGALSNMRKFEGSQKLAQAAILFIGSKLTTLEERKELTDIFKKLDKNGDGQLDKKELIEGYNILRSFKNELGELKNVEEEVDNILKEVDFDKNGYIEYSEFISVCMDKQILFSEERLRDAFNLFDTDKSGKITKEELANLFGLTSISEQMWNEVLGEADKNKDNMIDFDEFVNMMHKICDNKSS

[6] = target: Plasmodium falciparum protein kinase 6 (PK6, PF3D7_1337100) (UniProt Q8IDW1); test: PfPK6 kinase inhibitors, biochemical, TCAMS library (AID 1159586); details: recombinant PfPK6, Kinase-Glo ATP depletion luminescence
Plasmodium falciparum protein kinase 6 (PK6, PF3D7_1337100), sequence (Q8IDW1 1-305): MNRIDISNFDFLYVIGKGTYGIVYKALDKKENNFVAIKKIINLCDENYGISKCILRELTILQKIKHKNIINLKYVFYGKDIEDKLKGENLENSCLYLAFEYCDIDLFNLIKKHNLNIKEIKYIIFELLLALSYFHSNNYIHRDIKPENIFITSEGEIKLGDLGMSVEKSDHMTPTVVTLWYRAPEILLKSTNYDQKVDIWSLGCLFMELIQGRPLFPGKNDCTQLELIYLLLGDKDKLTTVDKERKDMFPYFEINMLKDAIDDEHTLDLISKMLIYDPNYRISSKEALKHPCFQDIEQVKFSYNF

[7] = target: Protein kinase 7 (PK7), Plasmodium falciparum 3D7 (PF3D7_0213400) (UniProt Q7YTF7); test: inhibition of Plasmodium PK7 catalytic activity – biochemical, TCAMS antimalarial set, Kinase-Glo luminescence (AID 1159587); details: recombinant PfPK7, Kinase-Glo ATP depletion luminescence
Protein kinase 7 (PK7), Plasmodium falciparum 3D7 (PF3D7_0213400), sequence (Q7YTF7 1-343): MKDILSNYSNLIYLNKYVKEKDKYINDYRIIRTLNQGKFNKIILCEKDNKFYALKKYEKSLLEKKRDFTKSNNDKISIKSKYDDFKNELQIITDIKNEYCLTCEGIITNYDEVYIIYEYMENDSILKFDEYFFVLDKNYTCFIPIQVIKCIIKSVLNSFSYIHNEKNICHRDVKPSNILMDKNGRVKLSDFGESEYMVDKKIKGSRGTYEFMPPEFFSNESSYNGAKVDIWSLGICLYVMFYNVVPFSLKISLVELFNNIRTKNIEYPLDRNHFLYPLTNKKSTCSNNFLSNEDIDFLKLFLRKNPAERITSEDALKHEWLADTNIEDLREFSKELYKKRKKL

[8] = target: Calcium-dependent protein kinase 4 (Plasmodium falciparum (isolate 3D7)) (UniProt Q8IBS5); test: PfCDPK4 kinase inhibitors, biochemical, TCAMS library (AID 1159588; cut-off not given, nearly all actives have IC50 up to about 0.91 µM); details: recombinant PfCDPK4, Kinase-Glo ATP depletion luminescence
Calcium-dependent protein kinase 4 (Plasmodium falciparum (isolate 3D7)), sequence (Q8IBS5 whole entry, looked up): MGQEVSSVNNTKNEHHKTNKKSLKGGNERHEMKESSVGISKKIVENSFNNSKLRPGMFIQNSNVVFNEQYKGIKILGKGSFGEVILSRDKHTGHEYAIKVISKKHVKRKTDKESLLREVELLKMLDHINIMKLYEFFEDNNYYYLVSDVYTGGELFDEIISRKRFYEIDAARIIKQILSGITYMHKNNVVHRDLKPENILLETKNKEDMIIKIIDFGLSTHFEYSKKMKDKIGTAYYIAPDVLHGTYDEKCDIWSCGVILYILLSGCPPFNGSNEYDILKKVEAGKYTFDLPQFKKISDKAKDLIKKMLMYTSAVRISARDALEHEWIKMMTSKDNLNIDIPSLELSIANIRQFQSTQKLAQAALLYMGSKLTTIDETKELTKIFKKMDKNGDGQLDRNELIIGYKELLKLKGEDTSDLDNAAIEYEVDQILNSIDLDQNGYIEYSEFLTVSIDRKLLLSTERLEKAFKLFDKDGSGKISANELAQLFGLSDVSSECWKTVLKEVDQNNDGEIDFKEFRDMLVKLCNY

CC(Cc1ccc(NC(=O)c2ccc(CNCCCCc3ccccc3)cc2)cc1)NCCc1cccc(Cl)c1 (stereo unspecified)
inactive: inhibition [3] -1% | outcome [5] | outcome [6] | outcome [7] | outcome [8]
active: growth inhibition [1] 96% | inhibition [2] 100% | growth inhibition [4] 100%

c1ccc(CCNc2nc(NCC(c3ccccc3)c3ccccc3)c3[nH]cnc3n2)cc1
active: growth inhibition [1] 95% | growth inhibition [4] 100%
inactive: inhibition [2] 9% | inhibition [3] -1% | outcome [5] | outcome [6] | outcome [7] | outcome [8]

COc1ccc(NC(=O)Nc2ccc(-c3ccccc3)cc2Cl)cc1N1CCN(C)CC1
active: growth inhibition [4] 90%
inactive: growth inhibition [1] 30% | inhibition [2] 40% | inhibition [3] 0% | outcome [5] | outcome [6] | outcome [7] | outcome [8]

CCOC(=O)CN(c1ccc(Br)cc1OCCOc1cc(Br)ccc1N(CC(=O)OCC)C(C)C(=O)OCC)C(C)C(=O)OCC (stereo unspecified)
inactive: growth inhibition [1] 6% | inhibition [2] -15% | inhibition [3] 6% | outcome [5] | outcome [6] | outcome [7] | outcome [8]
active: growth inhibition [4] 94%

CC(C)(C)c1nn(-c2ccc(Cl)cc2)c2[nH]c(=O)c(CNCc3ccc4c(c3)OCO4)cc12
active: growth inhibition [1] 98% | growth inhibition [4] 100%
inactive: inhibition [2] 15% | inhibition [3] 7% | outcome [5] | outcome [6] | outcome [7] | outcome [8]

FC(F)(F)c1ccc2nc(-c3cccc(-c4ccc(CNCCc5ccncc5)cc4)c3)[nH]c2c1
inactive: inhibition [2] 23% | inhibition [3] -1% | outcome [5] | outcome [6] | outcome [7] | outcome [8]
active: growth inhibition [1] 100% | growth inhibition [4] 99%

O=C(NCCNc1nc(NCCNC(=O)Nc2ccccc2)c2ccc(=O)n(-c3c(F)cccc3F)c2n1)Nc1ccccc1
inactive: inhibition [2] 1% | inhibition [3] 6% | outcome [5] | outcome [6] | outcome [7] | outcome [8]
active: growth inhibition [1] 87% | growth inhibition [4] 94%

COc1cccc(-c2ccc3c(-c4cccc(NC(C)=O)c4)cnc(N)c3c2)c1
inactive: inhibition [3] -6% | outcome [5] | outcome [6] | outcome [7] | outcome [8]
active: growth inhibition [1] 83% | inhibition [2] 71% | growth inhibition [4] 99%

Cc1cc(N2CCCCC2)nc2ccc(NC(=O)c3cc(=O)c4ccccc4o3)cc12
inactive: growth inhibition [1] 19% | inhibition [2] 15% | inhibition [3] -7% | outcome [5] | outcome [6] | outcome [7] | outcome [8]
active: growth inhibition [4] 98%

CC(C)CCN1CCC(Oc2ccc(NC(=O)c3ccsc3)cc2Cl)CC1
inactive: inhibition [2] 19% | inhibition [3] 0% | outcome [5] | outcome [6] | outcome [7] | outcome [8]
active: growth inhibition [1] 81% | growth inhibition [4] 89%

NC(=O)c1cc2nc(NC3CCC3)nc(Nc3cccc4[nH]ncc34)c2[nH]1
active: growth inhibition [1] 62% | growth inhibition [4] 100%
inactive: inhibition [2] 9% | inhibition [3] 4% | outcome [5] | outcome [6] | outcome [7] | outcome [8]

CN1CCN(S(=O)(=O)c2ccc3nccc(Nc4ccc(Oc5ccccc5)cc4)c3c2)CC1
active: growth inhibition [1] 91% | growth inhibition [4] 98%
inactive: inhibition [2] -9% | inhibition [3] -3% | outcome [5] | outcome [6] | outcome [7] | outcome [8]

Cc1cc(Nc2ccc(Cl)c(Cl)c2)n2nc(C)nc2n1
inactive: inhibition [2] 6% | inhibition [3] -4% | outcome [5] | outcome [6] | outcome [7] | outcome [8]
active: growth inhibition [1] 97% | growth inhibition [4] 97%

Cc1ccc(Nc2nc(C)cc(NC3CCN(C)CC3)n2)cc1
inactive: growth inhibition [1] 21% | inhibition [2] 14% | inhibition [3] 2% | outcome [5] | outcome [6] | outcome [7] | outcome [8]
active: growth inhibition [4] 100%

CN(C)c1ccc(-c2nc3ccc(N)cc3[nH]2)cc1
active: growth inhibition [1] 97% | growth inhibition [4] 102%
inactive: inhibition [2] 1% | inhibition [3] -1% | outcome [5] | outcome [6] | outcome [7] | outcome [8]

O=C(Nc1ccc2c(c1)CCN2C1CCN(Cc2cccc(C(F)(F)F)c2)C1)c1ccco1 (stereo unspecified)
inactive: inhibition [2] 4% | inhibition [3] -1% | outcome [5] | outcome [6] | outcome [7] | outcome [8]
active: growth inhibition [1] 92% | growth inhibition [4] 95%

OCC1CCN(Cc2cccc(-c3cccc(-c4nc5ccc(C(F)(F)F)cc5[nH]4)c3)c2)CC1
active: growth inhibition [1] 101% | growth inhibition [4] 102%
inactive: inhibition [2] 24% | inhibition [3] -3% | outcome [5] | outcome [6] | outcome [7] | outcome [8]

COc1ccc(Br)cc1/C=C/C(=O)Nc1cccc(C2CCN(C)CC2)c1
inactive: growth inhibition [1] 37% | inhibition [2] 44% | inhibition [3] -2% | outcome [5] | outcome [6] | outcome [7] | outcome [8]
active: growth inhibition [4] 95%

Cc1cccc2[nH]c(-c3cccc(-c4cccc(NC(=O)c5cnc[nH]5)c4)c3)nc12
active: growth inhibition [1] 91% | growth inhibition [4] 100%
inactive: inhibition [2] 2% | inhibition [3] 0% | outcome [5] | outcome [6] | outcome [7] | outcome [8]

O=S(=O)(NCCN1CCCC1)c1cccc(-c2ccc(CNCc3ccccc3)cc2)c1
inactive: growth inhibition [1] 41% | inhibition [3] -8% | outcome [5] | outcome [6] | outcome [7] | outcome [8]
active: inhibition [2] 54% | growth inhibition [4] 95%

O=C(/C=C/c1ccc(Cl)c(Cl)c1)NCCCCCN1CCCN(C(=S)Nc2ccc(Cl)c(Cl)c2)CC1
active: growth inhibition [4] 96%
inactive: growth inhibition [1] -3% | inhibition [2] 16% | inhibition [3] -3% | outcome [5] | outcome [6] | outcome [7] | outcome [8]

Cc1cnc(CN(Cc2ccc(-c3ccc(CNCCc4ccc(S(C)(=O)=O)cc4)cn3)cc2)C(=O)c2ccc([N+](=O)[O-])c(C)c2)cn1
active: growth inhibition [4] 93%
inactive: growth inhibition [1] 15% | inhibition [2] -4% | inhibition [3] 4% | outcome [5] | outcome [6] | outcome [7] | outcome [8]

OC1(Cc2ccccc2)CCN(Cc2cccc(-c3c[nH]c4nc(NC5CCCC5)ncc34)c2)CC1
active: growth inhibition [4] 96%
inactive: growth inhibition [1] 35% | inhibition [2] 45% | inhibition [3] 4% | outcome [5] | outcome [6] | outcome [7] | outcome [8]

c1ccc(CCNc2ccnc(Nc3ccc4cn[nH]c4c3)n2)cc1
inactive: inhibition [3] -3% | outcome [5] | outcome [6] | outcome [7] | outcome [8]
active: growth inhibition [1] 100% | inhibition [2] 54% | growth inhibition [4] 101%

O=C(Nc1cc(C(F)(F)F)cc(C(F)(F)F)c1)NC(CCCN1CCC2(CC1)OCc1ccccc12)c1ccc(Cl)c(Cl)c1 (stereo unspecified)
active: growth inhibition [1] 87% | growth inhibition [4] 94%
inactive: inhibition [2] 26% | inhibition [3] 2% | outcome [5] | outcome [6] | outcome [7] | outcome [8]

Nc1ncc(-c2ccsc2)c2ccc(-c3cnc[nH]3)cc12
active: growth inhibition [1] 70% | growth inhibition [4] 100%
inactive: inhibition [2] 31% | inhibition [3] -7% | outcome [5] | outcome [6] | outcome [7] | outcome [8]

CN1CCN(c2ccnc3ccc(NC(=O)Nc4cccc5ccccc45)cc23)CC1
inactive: inhibition [2] -3% | inhibition [3] 1% | outcome [5] | outcome [6] | outcome [7] | outcome [8]
active: growth inhibition [1] 96% | growth inhibition [4] 101%

CC1(C)N=C(N)N=C(N)N1OCCCNC(=O)c1ccc([N+](=O)[O-])cc1
active: growth inhibition [1] 97% | inhibition [2] 57% | growth inhibition [4] 92%
inactive: inhibition [3] 2% | outcome [5] | outcome [6] | outcome [7] | outcome [8]

Cc1ccc(-c2nnc(Nc3ccc(OCC(N)=O)cc3)c3ccccc23)cc1S(=O)(=O)NCC1CCCO1 (stereo unspecified)
inactive: inhibition [2] 0% | inhibition [3] -2% | outcome [5] | outcome [6] | outcome [7] | outcome [8]
active: growth inhibition [1] 70% | growth inhibition [4] 92%

CC(C)(C)C(=O)Nc1ccccc1Oc1ccc(Cl)cc1
inactive: inhibition [3] 7% | outcome [5] | outcome [6] | outcome [7] | outcome [8]
active: growth inhibition [1] 96% | inhibition [2] 54% | growth inhibition [4] 92%

COc1cc(Cc2cnc(N)nc2N)cc(OCCCCC2SC(=O)NC2=O)c1Br (stereo unspecified)
active: growth inhibition [4] 94%
inactive: growth inhibition [1] -2% | inhibition [2] 15% | inhibition [3] 4% | outcome [5] | outcome [6] | outcome [7] | outcome [8]

COc1ccc(C2CC(c3cccs3)=NN2C(=O)CNc2cccc(C#N)c2)cc1OC (stereo unspecified)
inactive: growth inhibition [1] 35% | inhibition [2] 8% | inhibition [3] -4% | outcome [5] | outcome [6] | outcome [7] | outcome [8]
active: growth inhibition [4] 87%

COc1ccc(OC)c2c1CCN(CCN1CCC(C(=O)Nc3ccc(C(=O)Nc4ccc(Cl)cc4)cc3)CC1)C2
inactive: inhibition [2] 25% | inhibition [3] -2% | outcome [5] | outcome [6] | outcome [7] | outcome [8]
active: growth inhibition [1] 100% | growth inhibition [4] 100%

CCCc1ccc(S(=O)(=O)NC2CCN(c3ccnc(Nc4ccc(F)cc4)n3)C2)cc1 (stereo unspecified)
active: growth inhibition [1] 56% | growth inhibition [4] 95%
inactive: inhibition [2] 40% | inhibition [3] -6% | outcome [5] | outcome [6] | outcome [7] | outcome [8]

O=[N+]([O-])c1ccc(-c2ccc(C=NNc3nc(Nc4ccccc4)nc(Nc4ccccc4)n3)o2)cc1
inactive: growth inhibition [1] 12% | inhibition [2] -4% | inhibition [3] 1% | outcome [5] | outcome [6] | outcome [7] | outcome [8]
active: growth inhibition [4] 91%

COc1cc2nc(C)nc(Nc3ccc(Cc4ccccc4)cc3)c2cc1OC
active: growth inhibition [1] 99% | growth inhibition [4] 101%
inactive: inhibition [2] 16% | inhibition [3] -1% | outcome [5] | outcome [6] | outcome [7] | outcome [8]

O=c1cc(NCCCNCc2cc(Br)ccc2F)[nH]c2ccccc12
inactive: growth inhibition [1] 14% | inhibition [2] -2% | inhibition [3] 6% | outcome [5] | outcome [6] | outcome [7] | outcome [8]
active: growth inhibition [4] 95%

CCC(C)(C)n1c(C)cc2c3c(N)nc(N)nc3ccc21
active: growth inhibition [1] 85% | inhibition [2] 69% | growth inhibition [4] 97%
inactive: inhibition [3] 1% | outcome [5] | outcome [6] | outcome [7] | outcome [8]

O=C(Nc1ccc(OC2CCN(Cc3ccsc3)CC2)c(Cl)c1)c1ccco1
active: growth inhibition [1] 85% | growth inhibition [4] 87%
inactive: inhibition [2] 7% | inhibition [3] -4% | outcome [5] | outcome [6] | outcome [7] | outcome [8]

O=C(c1ccc([N+](=O)[O-])o1)N1CCN(c2ccccc2)CC1
inactive: inhibition [2] 44% | inhibition [3] 0% | outcome [5] | outcome [6] | outcome [7] | outcome [8]
active: growth inhibition [1] 72% | growth inhibition [4] 94%

Cc1ccc2nc(C)n(C3CCN(C(=O)C4(c5ccccc5)CC4)CC3)c2c1
active: growth inhibition [1] 83% | growth inhibition [4] 100%
inactive: inhibition [2] 8% | inhibition [3] 7% | outcome [5] | outcome [6] | outcome [7] | outcome [8]

CC(C)CCCC(C)(C)NC[C@@H](O)[C@H](Cc1ccccc1)NC(=O)c1cccc(OCC2CC2)c1
inactive: inhibition [3] 3% | outcome [5] | outcome [6] | outcome [7] | outcome [8]
active: growth inhibition [1] 91% | inhibition [2] 99% | growth inhibition [4] 96%
